Measured values published in PubChem BioAssay (NCATS).
Inconclusive results are not listed. Entries that show only a call come without a potency. Unmarked numbers belong to inactive results. The source made the active and inactive calls. The call rests on the fitted dose curve; in most records, active means well fitted curve in the direction sought with a large enough effect; inconclusive means small, poorly fitted or top-dose-only effect, or another doubt; inactive means no such curve, though single readings can be large; an effect the other way counts as inactive or inconclusive.

Assays:
[1] = Viability qHTS for spleen associated tyrosine kinase inhibitor (SYKi) drug resistant MV4-11 cells (AID 1963824); further: nearly all actives have a fitted effect of over 35% in size; further: potency means the concentration at half of the fitted maximal effect
Outline: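 SYK inhibitor-resistant MV4-11 AML cells, 500 per well, added to predispensed compounds and incubated 72 hr at 37 C, 5% CO2. Viability measured by CellTiter-Glo luminescence after 10 min at room temperature.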

[2] = Quantitative highthroughput screen to assess conditional lethalithy of NOMO1 cells grown in RPMI1640 with untreated serum (RPMI+s) (AID 1963876); further: nearly all actives have a fitted effect of over 35% in size
Outline: (§1)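 Each medium arm—HPLM with 10% dialyzed FBS, or RPMI1640 with 5 mM glucose and 10% untreated or dialyzed FBS—was screened against an 11-point, 3-fold compound titration for 48 h at 37 °C, with CellTiter-Glo luminescence as endpoint.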

[3] = Quantitative highthroughput screen to assess conditional lethalithy of P12 Ichikawa cells grown in Human Plasma-Like Medium with dialyzed fetal bovine serum (HPLM+ds) (AID 1963879); conditions: Potency: viability; further: series mostly up to about 46 µM; nearly all actives have a fitted effect of over 35% in size
Outline: as §1

[4] = Quantitative highthroughput screen to assess conditional lethalithy of P12 Ichikawa cells grown in RPMI1640 with dialyzed fetal bovine serum (RPMI+ds) (AID 1963880); conditions: Potency: P12-Ichikawa viability; further: nearly all actives have a fitted effect of over 35% in size
Outline: as §1

[5] = Quantitative highthroughput screen to assess conditional lethalithy of SEM cells grown in RPMI1640 with unreated serum (RPMI+s) (AID 1963883); further: nearly all actives have a fitted effect of over 35% in size
Outline: as §1

[6] = Quantitative highthroughput screen to assess conditional lethalithy of SEM cells grown in RPMI1640 with dialyzed fetal bovine serum (RPMI+ds) (AID 1963884)
Outline: as §1

[7] = Cellular viability qHTS for adrenocortical cancer (ACC) cell line SW-13 (AID 1963989); conditions: SW-13 ACC cells viability, CellTiter-Glo, 48 h; activity (max response): hits give low values;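 further: cells grown in serum-free medium with ITS supplement; nearly all actives have a fitted effect of over 65% in size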
Outline: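 Compound titrations (up to 46 uM final, in DMSO) were applied to SW-13 cells for 48 h at 37C/5% CO2. Reading used CellTiter-Glo after 20 min at room temperature; fitted curves yielded IC50 and efficacy.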

[8] = Cellular viability qHTS for adrenocortical cancer (ACC) cell line NCI-H295R (AID 1963990); further: nearly all actives have a fitted effect of over 60% in size
Outline: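 Readout: CellTiter-Glo luminescence, 20 min RT. Exposure: 48 h, 37C/5% CO2. Cells: NCI-H295R, ITS-DMEM serum-free. Range: up to 46 uM. Analysis: 4PL fit, IC50 plus efficacy.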

With `CC(=O)OC[C@]12[C@H](OC(C)=O)C(=O)[C@@H]3[C@@H](O)[C@@]14O[C@@]3(C)COC(=O)c1cccnc1[C@@H](C)[C@H](C)C(=O)O[C@@H]([C@H](OC(C)=O)[C@@H]2OC(C)=O)[C@]4(C)O` the Potency [1] was 5.44 µM (active).

With `CCCCOC(=O)c1ccnc2cc(C(OCCN3CCCCC3)c3ccccc3Cl)sc12` (stereo not given) the Potency [1] was 20.6 µM (active).

With `CCOC(=O)C1(CCc2ccccc2)CCN(Cc2ccc(NC(C)=O)cc2)CC1` the Potency [1] was 23.1 µM (active).

With `Oc1ccc(Cl)cc1` the Potency [1] was “inactive”.

With `CCc1c(C(=O)C(N)=O)c2c(OCC(=O)OC)cccc2n1Cc1ccccc1` the Potency [1] was 2.31 µM (active).

In the case of `COc1cc2c(cc1O)C1(C)CCC(O)C(C)(C)C1CC2=O` (stereo not given), the Potency [1] is reported as “inactive”.

With `C#CC1(O)CCC2C3CCC4=CC(=O)CCC4=C3C=CC21C` (stereo not given) the Potency [1] was 18.4 µM (active).

In the case of `C#CC1(O)CCC2C3CCC4=CC(=O)CCC4(C)C3CCC21C` (stereo not given), the Potency [1] is reported as 11.8 µM (active), the Potency [2] is reported as “inactive” and the Potency [3] is reported as “inactive”. The Potency [4] was “inactive”, the Potency [5] was “inactive” and the Potency [6] was “inactive”. The activity (max response) [7] was 9.7% and the Potency [8] was “inactive”.

In the case of `Cn1ncnc1COc1nn2c(-c3c(F)cccc3F)nnc2cc1C1CCC1`, the Potency [1] is reported as “inactive”.

With `CCC(C)C1NC(=O)C(C(C)=O)=C1O` (stereo not given) the Potency [1] was 29.8 µM (active).

With `C[C@H](NC(=O)Cc1cc(F)cc(F)c1)C(=O)N[C@@H]1N=C(c2ccccc2)c2ccccc2N(C)C1=O` the Potency [1] was “inactive”.

With `Cc1sc2c(c1C)C(c1ccc(Cl)cc1)=NC(CC(=O)OC(C)(C)C)c1nnc(C)n1-2` (stereo not given) the Potency [1] was 0.116 µM (active).

With `C[C@]12CC[C@H]3[C@@H](CCC4=C/C(=N/OCC(=O)O)CC[C@@]43C)[C@@H]1CC[C@@H]2O` the Potency [1] was “inactive”.
